Potency data for nine compounds are collected here from PubChem BioAssay (NCATS).

The test system of assay [1] is Zika virus NS2B-NS3 protease (unlinked complex). Kind of assay: Primary screen GU Rhodamine qHTS for Zika virus inhibitors: Unlinked NS2B-NS3 protease assay (AID 1347159). Also: nearly all actives have a fitted effect of over 60% in size. Also: potency is read from the fitted curve at half-maximal effect. As to conditions: Recombinant ZIKV NS2B-NS3 protease, Rhodamine110 substrate fluorescence; series mostly up to 107 µM. In outline:
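Compounds, tested up to 114 microM, were incubated for 15 minutes with 25 nM unlinked NS2B-NS3 protease at pH 8.0. Cleavage of 1.5 microM Rhodamine110 substrate was then followed by fluorescence for 15 minutes.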

Assay [2] deals with Zika virus NS2B-NS3 protease (linked construct). Briefly: Primary screen NINDS Rhodamine qHTS for Zika virus inhibitors (AID 1347160). Also: nearly all actives have a fitted effect of over 55% in size. As to conditions: purified NS2B-NS3 protease, Rhodamine110 substrate fluorescence; series mostly up to 57.1 µM. In outline: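 Percent inhibition, normalized to uninhibited and enzyme-free controls, is fitted to a 4-parameter Hill equation. Fluorescence change comes from a 15-min cleavage of 1.5 microM bis-peptide Rhodamine110 substrate by 25 nM linked NS2B-NS3 at room temperature.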

Records with an inconclusive call do not appear. Where a call stands in place of a potency, no number is given. Active and inactive are the calls of the source. Calls follow the shape of the dose curve; as a rule, active = well fitted inhibition curve with a large enough effect; inconclusive = small, poorly fitted or top-dose-only effect; inactive = no such curve, though single readings can be large or run the other way.

Turning to `CC(C)(O)C1CCC(C)(C2CCC3(C)C4CCC5C(C)(C(=O)OC6OC(CO)C(O)C(O)C6O)C(O)CC(O)C56CC46CCC23C)O1` (stereo not drawn), the Potency entry in assay [1] and in assay [2] was “inactive” each time.

Turning to `COc1cc2c(cc1O)[C@H](c1ccc(O[C@@H]3O[C@H](CO)[C@@H](O)[C@H](O)[C@H]3O)c(OC)c1)[C@@H](CO)[C@](O)(CO)C2`, the Potency result in assay [1] and in assay [2] was “inactive” in each case.

Regarding `CCOC(=O)C(CCc1ccccc1)NC1CSC(c2cccs2)CN(CC(=O)O)C1=O` (stereo not drawn), the Potency result in assay [1] and in assay [2] was “inactive” in each case.

Consider `C=C(C)C1CCC2(C(=O)O)CCC3(C(=O)O)C(CCC4C5(C)CCC(O)C(C)(C(=O)O)C5CCC43C)C12` (stereo not drawn), for which the Potency entry in assay [1] and in assay [2] was “inactive” each time.

Take `CC1(C)CC[C@]2(C(=O)O)[C@H](O)C[C@]3(C)C(=CCC4[C@@]5(C)CC[C@H](O[C@@H]6O[C@H](CO[C@@H]7OC[C@H](O)[C@H](O)[C@H]7O[C@@H]7OC[C@@H](O)[C@H](O)[C@H]7O)[C@@H](O)[C@H](O)[C@H]6O[C@@H]6O[C@H](CO)[C@@H](O)[C@H](O)[C@H]6O)C(C)(C)C5CC[C@]43C)[C@@H]2C1` (stereo partly drawn): the Potency result in assay [1] and in assay [2] was “inactive” each time.

For the compound `CC1=C(C(=O)O)/C(=C\CO[C@@H]2O[C@H](CO)[C@@H](O)[C@H](O)[C@H]2O)C(OC(=O)/C=C/c2ccc(O)cc2)C1` (stereo partly drawn), the Potency result in assay [1] and in assay [2] was “inactive” each time.

Consider `CC1(C)CC[C@]2(C(=O)O[C@@H]3O[C@H](CO)[C@@H](O)[C@H](O)[C@H]3O)CC[C@]3(C)C(=CCC4[C@@]5(C)CC[C@H](O[C@@H]6O[C@H](C(=O)O)[C@@H](O)[C@H](O)[C@H]6O)[C@@](C)(CO)C5CC[C@]43C)C2C1` (stereo partly drawn), for which the Potency result in assay [1] and in assay [2] was “inactive” each time.

As for `C/C(=C\CCC(C)CCO)C(=O)O[C@@H]1[C@@H](O)[C@H](OC2OC=C(C(=O)O)C3CCC(C)(O)C23)O[C@H](CO)[C@H]1O` (stereo partly drawn), the Potency in assay [1] was 35.5 µM (active). In addition, the Potency entry in assay [2] was “inactive”.

For the compound `COc1ccc([C@@]2(O)c3c(ccc(CC=C(C)C)c3O)NC(=O)[C@@H]2OC)cc1`, the Potency result in assay [1] and in assay [2] was “inactive” throughout.
